Measurements reported in PubChem BioAssay (EPA / NIEHS).
“And” between values parts separate entries of the source, which are not always exact repeats. Equal values may be shown once. A structure can be active in one record and inactive in another. The source made the active and inactive calls. How the source made its calls: active means hit-call score of the fitted dose curve at least 0.9, where 1 is the maximum; inactive means score below 0.9.

What was measured:
[1] = ATG_NFI_CIS: Attagene CIS-FACTORIAL HepG2 Assay for human Nuclear Factor I (NFI) (AID 2282989); details: HepG2 cis-regulatory reporter, NFI response element transcription; actives raise or lower the signal
Outline: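 Reporter transcription driven by endogenous transcription factors in HepG2 cells; 24 h treatment. Quantitation by labelled RT-PCR fragments on capillary electrophoresis, gain- or loss-of-signal relative to DMSO.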

[2] = target: Myc proto-oncogene protein (Homo sapiens) (UniProt P01106); assay: ATG_Myc_CIS: Attagene CIS-FACTORIAL HepG2 Assay for human Myelocytomatosis (Myc) Proto-Oncogene Transcription Factor (AID 2282990); details: HepG2, Attagene cis-reporter transcription factor activity; actives raise or lower the signal
Sequence of Myc proto-oncogene protein (Homo sapiens) (P01106 whole entry, looked up): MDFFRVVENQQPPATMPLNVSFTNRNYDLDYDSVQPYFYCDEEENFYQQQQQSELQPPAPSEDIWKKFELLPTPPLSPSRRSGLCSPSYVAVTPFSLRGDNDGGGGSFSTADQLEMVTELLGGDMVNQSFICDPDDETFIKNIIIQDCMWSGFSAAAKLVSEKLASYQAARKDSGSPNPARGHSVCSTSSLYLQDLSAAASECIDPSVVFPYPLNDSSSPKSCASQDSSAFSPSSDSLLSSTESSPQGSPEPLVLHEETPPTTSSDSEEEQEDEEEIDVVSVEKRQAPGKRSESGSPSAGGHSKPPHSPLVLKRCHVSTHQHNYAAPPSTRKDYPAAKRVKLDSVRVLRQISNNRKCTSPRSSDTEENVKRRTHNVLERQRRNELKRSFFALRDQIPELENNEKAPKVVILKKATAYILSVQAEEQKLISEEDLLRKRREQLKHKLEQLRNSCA
Outline: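 Multiplexed cis-reporter transcription in HepG2 cells after 24 h chemical treatment. Reporter mRNA measured by RT-PCR and capillary electrophoresis fluorescence; activity fitted bidirectionally against DMSO control.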

[3] = ATG_NF_kB_CIS: Attagene CIS-FACTORIAL HepG2 Assay for human Nuclear Factor Kappa B (NF-kB) (AID 2282991); details: HepG2 Attagene cis-factorial NF-kB reporter mRNA; actives raise or lower the signal
Outline: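 Transient MRTU transfection of human HepG2 liver cells → 24 h chemical exposure → total RNA, oligo(dT) RT → PCR, 6-FAM primer extension, HpaI digest 2 h 37 C → CE fragment analysis. Bidirectional fitting, DMSO negative control.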

[4] = ATG_NRF2_ARE_CIS: Attagene CIS-FACTORIAL HepG2 Assay for human Nuclear Factor Erythroid 2 Related Factor 2 (NFR2) response to Antioxidant Response Elements (ARE) (AID 2282992); details: HepG2 Attagene ARE/NRF2 reporter, transcription factor activity; actives raise or lower the signal
Outline: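 Transient MRTU transfection of HepG2; 24 h compound exposure; TriZol RNA, RT with oligo(dT), PCR, 6-FAM primer extension, HpaI cut, CE. Bidirectional fit vs DMSO.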

[5] = ATG_Oct_MLP_CIS: Attagene CIS-FACTORIAL HepG2 Assay for human Octamer-Binding Transcription Factor (Oct) (AID 2282993); details: HepG2 Attagene cis-factorial Oct reporter, mRNA; actives raise or lower the signal
Outline: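 Transfected HepG2 cells, 24 h treatment. Reporter mRNA quantified by RT-PCR–capillary electrophoresis; bidirectional fitting against DMSO.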

[6] = target: Cellular tumor antigen p53 (Homo sapiens) (UniProt P04637); assay: ATG_p53_CIS: Attagene CIS-FACTORIAL HepG2 Assay for human p53 Transcription Factor (AID 2282994); details: HepG2 p53 cis-element reporter, Attagene mRNA; actives raise or lower the signal
Sequence of Cellular tumor antigen p53 (Homo sapiens) (P04637 whole entry, looked up): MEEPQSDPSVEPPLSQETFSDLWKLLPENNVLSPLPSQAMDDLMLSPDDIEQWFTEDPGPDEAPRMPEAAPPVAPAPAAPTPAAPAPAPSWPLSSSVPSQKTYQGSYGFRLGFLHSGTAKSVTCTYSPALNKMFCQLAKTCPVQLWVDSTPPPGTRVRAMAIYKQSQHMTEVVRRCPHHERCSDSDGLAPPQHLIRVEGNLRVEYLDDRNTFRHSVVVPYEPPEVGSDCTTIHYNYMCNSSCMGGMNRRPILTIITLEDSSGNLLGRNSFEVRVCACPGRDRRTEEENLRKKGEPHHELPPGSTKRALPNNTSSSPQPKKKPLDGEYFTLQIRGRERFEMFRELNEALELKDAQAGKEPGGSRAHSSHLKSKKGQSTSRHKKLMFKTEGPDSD
Outline: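 HepG2, transient MRTU transfection (cis promoter elements, endogenous TFs); 24 h dosing; RNA isolation, RT-PCR, 6-FAM primer extension, HpaI digest, CE fluorescence; bidirectional fit vs DMSO.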

[7] = BSK_3C_TissueFactor: BioMAP Diversity Plus: 3C Assay for Tissue Factor Biomarker Activity (AID 2282997); details: BioMAP 3C HUVEC, tissue factor biomarker readout; actives raise or lower the signal
Outline: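 HUVEC were treated 24 h, then surface tissue factor measured by ELISA and fitted bidirectionally against DMSO. Parallel SRB total-protein staining assessed overt cytotoxicity at the same time point.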

[8] = BSK_3C_uPAR: BioMAP Diversity Plus: 3C Assay for Urokinase-type plasminogen activator receptor (uPAR) Biomarker Activity (AID 2282998); details: BioMAP 3C HUVEC, uPAR biomarker ELISA; actives raise or lower the signal
Outline: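 Readout: ELISA for surface uPAR. System: human umbilical vein endothelial primary cells, 24 h after chemical exposure. Analysis: bidirectional fit, DMSO baseline.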

[9] = BSK_3C_VCAM1: BioMAP Diversity Plus: 3C Assay for Vascular cell adhesion molecule 1 (VCAM1) Biomarker Activity (AID 2282999); details: BioMAP 3C HUVEC, VCAM1 ELISA, cytokine-stimulated; actives raise or lower the signal
Outline: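 Human umbilical vein endothelial cells were dosed with compound for 24 h, after which cell-surface VCAM-1 was quantified by ELISA. Bidirectional curve fitting used DMSO as negative control and activity baseline.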

[10] = BSK_4H_Eotaxin3: BioMAP Diversity Plus: 4H Assay for Eotaxin 3 Biomarker Activity (AID 2283000); details: primary human endothelial cells (HUVEC); actives raise or lower the signal
Outline: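 Eotaxin-3 (CCL26) levels were measured by ELISA in HUVEC primary cultures 24 h post-dosing. Gain or loss of signal was fitted in both directions, with DMSO serving as baseline and negative control.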

Measured: AC50

C=C(C)C(=O)OCC(CC)(COC(=O)C(=C)C)COC(=O)C(=C)C
active: [4] 51.4 µM
inactive: [1] | [2] | [3] | [5] | [6] | [7] | [8] | [9] | [10]

CCCN(CCC)S(=O)(=O)c1ccc(C(=O)O)cc1
inactive: [1] | [2] | [3] | [5]

OCC(O)c1ccccc1 (stereo not drawn)
inactive: [1] | [2] | [4] | [5]

CC1=CC[C@@]23C[C@@H]1C(C)(C)[C@@H]2CC[C@H]3C
inactive: [1] | [2] | [3] | [5] | [6]

CCOc1ccc(NC(=O)CC(C)O)cc1 (stereo not drawn)
inactive: [1] | [2] | [4] | [5]

O=C(O)CCCCCCCCC(=O)O
inactive: [1] | [2] | [3] | [5] | [6]

CCCCCCOC(=O)CCC
inactive: [1] | [2] | [4] | [5]

CCCCCCCCSCCO
inactive: [1] | [2] | [3] | [5] | [6]

CC/C=C\CC/C=C/CO
inactive: [1] | [2] | [5]
active: [4] 48.2 µM

CCCCCCOCCOCCO
inactive: [1] | [2] | [4] | [5]

c1ccc2cc(Nc3ccc(Nc4ccc5ccccc5c4)cc3)ccc2c1
active: [7] 13.9 µM
inactive: [1] | [2] | [3] | [4] | [5] | [6] | [8] | [9] | [10]

CC1(C)C2=CCCC(C)(C)[C@]23CC[C@H]1C3
active: [4] 100 µM | [8] 36.4 µM | [10] 27.3 µM
inactive: [1] | [2] | [3] | [5] | [6] | [7] | [9]

CCCC(=O)OCCc1ccccc1
inactive: [1] | [2] | [4] | [5]

CCCCC(CC)(CO)CO
inactive: [1] | [2] | [4] | [5]

CC(=O)C1(C)CC2=C(CCCC2(C)C)CC1C (stereo not drawn)
active: [1] 187 µM | [3] 121 µM | [4] 93.6 µM | [5] 61.1 µM | [7] 7.62 µM | [8] 8.27 µM | [9] 11 µM | [10] 9.74 µM
inactive: [2]

CCN(CC)C(=O)N(CC)CC
inactive: [1] | [2] | [3] | [4] | [5] | [6] | [7] | [8] | [9] | [10]

CC(C)CC(C)CC(O)CC(C)C (stereo not drawn)
inactive: [1] | [2] | [3] | [5] | [6]

COCCOC(=O)c1ccccc1C(=O)OCCOC
inactive: [1] | [2] | [3] | [5] | [6]

CCCC[O][Al]([O]CCCC)[O]CCCC
inactive: [1] | [2] | [4] | [5]

C=C(C#N)C(=O)OCC
active: [3] 100 µM | [6] 80 µM
inactive: [1] | [2] | [5]

C=C(C)[C@@H]1CC=C(C)C(=O)C1
inactive: [1] | [2] | [5]
active: [4] 45.4 µM

CN(C)C(=S)SC(=S)N(C)C
active: [4] 22.9 µM | [8] 31.8 µM | [9] 19.9 µM | [10] 31.4 µM
inactive: [1] | [2] | [3] | [5] | [7]

CCCCSCCCC
inactive: [1] | [2] | [3] | [5] | [6]

CS(=O)(=O)c1ccc(Cl)cc1
inactive: [1] | [2] | [4] | [5]

CCCCCCCC/C=C\CCCCCCCC(=O)OCC
inactive: [1] | [2] | [4] | [5]

O=C(c1ccccc1)C(O)c1ccccc1 (stereo not drawn)
inactive: [1] | [2] | [4] | [5]

c1ccc(Oc2ccccc2)cc1
inactive: [1] | [2] | [3] | [5] | [6]
active: [7] 30.7 µM | [8] 30.6 µM | [9] 30.7 µM | [10] 31.5 µM

CCCCCCCCCC(=O)OC
inactive: [1] | [2] | [3] | [5]

CCOc1ccc(NC(=O)CC(C)=O)cc1
inactive: [1] | [2] | [4] | [5]

CC1(C)CCC[C@]2(C)[C@H]3CCO[C@]3(C)CC[C@@H]12
inactive: [1] | [2] | [3] | [5] | [8] | [9]
active: [4] 155 µM | [7] 32 µM and 30.7 µM | [8] 32.9 µM | [10] 33.2 µM and 35 µM

C=C1C[C@]23C[C@@]1(O)CC[C@H]2[C@@]12C=C[C@H](O)[C@@](C)(C(=O)O1)[C@H]2[C@@H]3C(=O)O
inactive: [1] | [2] | [4] | [5]

O=C1OC2(c3ccccc31)c1ccc(O)c(Br)c1Oc1c2ccc(O)c1Br
active: [7] 31.9 µM | [8] 20 µM | [9] 20 µM | [10] 28.9 µM
inactive: [1] | [2] | [3] | [4] | [5]

CC1(C)O[C@@H]2[C@@H](CO[C@@]3(COS(N)(=O)=O)OC(C)(C)O[C@@H]23)O1
inactive: [1] | [2] | [3] | [5] | [6]

C=C(C)C1CC=C(C)C(=O)C1 (stereo not drawn)
inactive: [1] | [2] | [4] | [5]

CC=Cc1ccc(OC)c(OC)c1
inactive: [1] | [2] | [4] | [5] | [6]

CCCCCCCC(=O)OCC(O)CO (stereo not drawn)
inactive: [1] | [2] | [4] | [5] | [6]

O=C(O)CCCCCCCCCCCC(=O)O
inactive: [1] | [2] | [4] | [5] | [6]

N#Cc1ccc(CC(=O)c2cccc(C(F)(F)F)c2)cc1
active: [1] 188 µM | [2] 158 µM | [4] 13.5 µM
inactive: [5] | [6]

CCCC(=O)C(CC)Sc1ccoc1C (stereo not drawn)
inactive: [1] | [2] | [5] | [6]
active: [4] 27.7 µM

CC[N+](C)(CC)CC
inactive: [1] | [2] | [4] | [5] | [6]

CCC(=O)O[C@@H]1C[C@H]2CC[C@]1(C)C2(C)C
inactive: [1] | [2] | [4] | [5] | [6]

CCCCC1(COC(=O)CCC(=O)O)C(=O)N(c2ccccc2)N(c2ccccc2)C1=O
inactive: [1] | [2] | [4] | [5] | [6]

Cc1cc(C)nc(NS(=O)(=O)c2ccc(N)cc2)n1
inactive: [1] | [2] | [4] | [5] | [6]

COC(=O)Nc1ccc(Cl)c(Cl)c1
active: [4] 100 µM
inactive: [1] | [2] | [5] | [6]

CC(C)NCC(O)COc1ccc(CC(N)=O)cc1 (stereo not drawn)
active: [4] 61.5 µM
inactive: [1] | [2] | [5] | [6]

CCOC(=O)COC(=O)c1cc(Oc2ccc(C(F)(F)F)cc2Cl)ccc1[N+](=O)[O-]
inactive: [1] | [2] | [4] | [5] | [6]

Cc1occc(=O)c1OC(=O)C(C)C
inactive: [1] | [2] | [4] | [5] | [6]

CC=CC=CCOC(=O)C(C)C
inactive: [1] | [2] | [5] | [6]
active: [4] 27.1 µM

Nc1ccc2c(O)cc(S(=O)(=O)O)cc2c1
inactive: [1] | [2] | [4] | [5] | [6]

CCCC1O[C@@H]2C[C@H]3[C@@H]4CCC5=CC(=O)C=C[C@]5(C)[C@H]4[C@@H](O)C[C@]3(C)[C@]2(C(=O)CO)O1 (stereo partly drawn)
active: [4] 78.9 µM | [6] 37.5 µM
inactive: [1] | [2] | [5]

CCCCCCC(=O)c1ccccc1
active: [4] 121 µM
inactive: [1] | [2] | [5]

COC(=O)c1ccc([N+](=O)[O-])cc1
inactive: [1] | [2] | [4] | [5] | [6]

CN1CCOCC1
inactive: [1] | [2] | [4] | [5] | [6]

CCc1cc(C(C)(C)C)c(O)c(C(C)(C)C)c1
active: [1] 54 µM | [4] 52.6 µM
inactive: [2] | [5] | [6]

CN(C)CCOC(C)(c1ccccc1)c1ccccn1 (stereo not drawn)
inactive: [1] | [2] | [4] | [5] | [6]

CC(C)(C)c1ccc(C(=O)O)cc1
inactive: [1] | [2] | [4] | [5] | [6]

NCc1ccco1
inactive: [1] | [2] | [4] | [5] | [6]

Cc1ncc([N+](=O)[O-])n1CCO
inactive: [1] | [2] | [4] | [5] | [6]

O=C(O)c1ccc(O)cc1
inactive: [1] | [2] | [4] | [5] | [6]

C=C[Si]1(C)O[Si](C)(C=C)O[Si](C)(C=C)O[Si](C)(C=C)O1 (stereo not drawn)
inactive: [1] | [2] | [5] | [6]
active: [4] 12 µM
